# Active and inactive are the calls of the source. Calls follow the shape of the dose curve; as a rule, active = well fitted curve in the direction sought with a large enough effect in the repeat runs; inconclusive = weak or mixed curves; inactive = flat fitted curve, though single readings scatter.
# Experiment: qHTS assay to test for compound auto fluorescence at 535 nm (green) in HEK293 cell free culture (AID 720682)
# Conditions: cell-free medium, green autofluorescence 485/535 nm; series mostly up to 91.3 µM
# Text: U.S. Tox21 Program National Center for Advancing Translational Sciences [NCATS] NIH Chemical Genomics Center [NCGC] U.S. Environmental Protection Agency [EPA] National Institutes of Environmental Health Sciences [NIEHS] National Toxicology Program [NTP] U.S. Food and Drug Administration [FDA] Tox21 Assay Overview: Compound auto fluorescence often interferes with screening of the compound library against various biological targets and signaling pathways. Some of these compounds may have fluorophoric properties. Such properties may interfere with the assay outputs resulting in false positives and/or negatives. To decrease such complications and ensure the compound activities are relevant in terms of biological response, the Tox21 10K compound library was screened for auto fluorescence. From the fluorophores used as reporter signals in our screening assays, the auto fluorescence equivalencies of compounds against three fluorophores have been evaluated: Triamterene, Fluorescein and Rose Bengal sodium for blue, green and red fluorescence, respectively. The fluorescence intensities were measured using Excitation/Emission wavelengths at 405/460nm, 485/535nm and 540/590nm for blue, green and red labels, respectively. This assay includes the green fluorescence data.
# Tox21 Assay Protocol Summary: 5 uL of culture medium (DMEM containing 10% FBS) per well was dispensed into black wall/clear bottom 1536-well plates using a Multidrop Combi Dispenser (ThermoFisher Scientific, Waltham, MA). After 23 nL compound or DMSO vehicle was transferred into assay plate by a pintool work station (Kalypsys, San Diego, CA), fluorescence intensities in the assay plates were measured by an Envision (PerkinElmer, Shelton, CT) plate reader using three labels for measuring blue, green and red fluorescence at […] 460, 535 and 590nm respectively.
row,Compound,outcome
1,COc1c2ccoc2cc2oc(=O)ccc12,inactive
2,CC(COCC(C)OC(=O)c1ccccc1)OC(=O)c1ccccc1 (stereo not given),inactive
3,OB(O)O,inactive
4,C=CC(C)(C)C,inactive
5,C=C(C)CC(C)(C)C,inactive
6,Cc1ncc(CO)c(CO)c1O,inactive
7,OCCOCCOCCOCCOCCO,inactive
8,COc1ccc2cc3[n+](cc2c1OC)CCc1cc2c(cc1-3)OCO2,inactive
9,Nc1cccc(C(F)(F)F)c1,inactive
10,NC(=O)NC(N)=O,inactive
11,CN=C(NC#N)NCCSCc1nc[nH]c1C,inactive
12,CCCOCC(C)O (stereo not given),inactive
13,O=C(O)Cc1c[nH]c2ccccc12,inactive
14,O=C1C(N(CO)C(=O)NCO)N(CO)C(=O)N1CO (stereo not given),inactive
15,CCCCCCCCO,inactive
16,COCN(COC)c1nc(N(COC)COC)nc(N(COC)COC)n1,inactive
17,CC(CN1c2ccccc2Sc2ccccc21)N(C)C (stereo not given),inactive
18,C1CCCNCC1,inactive
19,CCc1cccc(O)c1,inactive
20,O=Cc1ccc(CO)o1,inactive

row,Compound,outcome
1,Cc1cc(C)c(O)c(C)c1,inactive
2,O=[N+]([O-])c1cc(C(F)(F)F)ccc1Cl,inactive
3,CS(=O)(=O)c1ccc(Cl)cc1,inactive
4,Nc1cccc(N)n1,inactive
5,COC(=O)CCCCC(=O)OC,inactive
6,OCC(CO)(CO)CO,inactive
7,N#CCC(=O)O,inactive
8,CCOC(=O)c1ccc(O)cc1,inactive
9,N[C@@H](Cc1cc(I)c(Oc2ccc(O)c(I)c2)c(I)c1)C(=O)O,inactive
10,CC(=O)OC(C)(C)C1CC=C(C)CC1 (stereo not given),inactive
11,O=c1n(CCCN2CCN(c3cccc(Cl)c3)CC2)nc2ccccn12,inactive
12,COc1c(Cl)ccc(Cl)c1C(=O)O,inactive
13,CCCN(CCC)C(=O)SCC,inactive
14,CC(=O)OCCC(C)C,inactive
15,O=c1c(O)c(-c2ccc(O)c(O)c2)oc2cc(O)cc(O)c12,inactive
16,OC1CCCCC1,inactive
17,O=C1CCCCCCCCCCC1,inactive
18,COc1ccccc1[N+](=O)[O-],inactive
19,CC1(C)[C@@H](O[C@H]2O[C@H](C(=O)O)[C@@H](O)[C@H](O)[C@H]2O[C@@H]2O[C@H](C(=O)O)[C@@H](O)[C@H](O)[C@H]2O)CC[C@]2(C)[C@H]3C(=O)C=C4[C@@H]5C[C@@](C)(C(=O)O)CC[C@]5(C)CC[C@@]4(C)[C@]3(C)CC[C@@H]12,inactive
20,Oc1ccc(Cc2ccccc2O)cc1,inactive

# Reference: PubChem BioAssay (Tox21)
